M4 PAM: CHRM4 positive allosteric modulation | P08173 | CHO-K1 hM4/Gqi5, Fluo-8 calcium fluorescence, ACh EC20; 0% = ACh EC20, 100% = maximal ACh | activation, % at 3 µM | actives 0.4% (n = 360,000);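 active means activation above its plate's cutoff, the mean activation of sample wells plus 3 SD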
Target sequence (P08173 whole entry, looked up): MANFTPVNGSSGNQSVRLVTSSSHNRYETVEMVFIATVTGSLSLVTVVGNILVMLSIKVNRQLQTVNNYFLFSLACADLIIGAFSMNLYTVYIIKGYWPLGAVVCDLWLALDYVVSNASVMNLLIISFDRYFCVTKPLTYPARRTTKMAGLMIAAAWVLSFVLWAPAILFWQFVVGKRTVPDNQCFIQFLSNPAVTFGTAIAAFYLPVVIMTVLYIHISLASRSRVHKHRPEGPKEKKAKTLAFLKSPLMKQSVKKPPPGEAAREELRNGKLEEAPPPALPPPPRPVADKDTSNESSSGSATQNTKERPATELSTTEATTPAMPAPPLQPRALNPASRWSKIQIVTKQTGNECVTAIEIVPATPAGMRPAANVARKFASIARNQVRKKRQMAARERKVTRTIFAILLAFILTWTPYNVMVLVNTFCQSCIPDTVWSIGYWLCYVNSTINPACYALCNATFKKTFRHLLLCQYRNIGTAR
M4 ag: agonists of human muscarinic M4 receptor (CHRM4). activation, % at 3 µM. actives 0.14% (n = 360,000). P08173. AID 624127. CHO-K1 hM4/Gqi5, Fluo-8 calcium fluorescence; vehicle 0%, full acetylcholine response 100%;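 active means activation above the run mean over all test wells plus 3 SD, cut at about 32% in these data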;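 further: peak over basal fluorescence ratio per well then scaled between controls; 0% = DMSO wells and 100% = acetylcholine at EC100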
CHO-K1 Ca ag: counter-screen for M1 agonists: effect in parental CHO-K1 cells; Fluo-8 calcium fluorescence; scaled to maximal ATP response, vehicle zero; activation, % at 3 µM; actives 0.48% (n = 360,000); in the data active means activation above about 15%;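 further: untransfected CHO-K1 host cells lacking M1 receptor as counterscreen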
CHRM4 antagonist: antagonists of human muscarinic M4 receptor (CHRM4). CHO-hM4 cells, ACh EC80, Fluo-8 calcium fluorescence. inhibition, % at 3 µM. actives 0.73% (n = 360,000);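 active means inhibition above its plate's cutoff, the mean inhibition of sample wells plus 3 SD, cut at about 27% in these data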;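 further: 0% = acetylcholine EC80 with DMSO and 100% = DMSO without agonist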
CHO-K1 Ca PAM: nonselective activator or artifact in parental CHO-K1 calcium assay. AID 602247. activation, % at 3 µM. ATP EC20, Fluo-8 calcium fluorescence; 0% at ATP EC20, 100% at ATP max. actives 0.02% (n = 360,000);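 active means activation above the run cutoff, the mean activation of all test compounds plus 3 SD, cut at about 40% in these data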;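 further: peak over basal fluorescence ratio in a 140 s read after ATP addition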
CHO-K1 Ca antag: M1 antagonist counterscreen hit in parental CHO-K1 cells; ATP-induced calcium, Fluo-8 fluorescence; inhibition, % at 3 µM; actives 0.6% (n = 360,000); AID 602250;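 active means inhibition above a per-plate cutoff, the plate's mean sample inhibition plus 3 SD, cut at about 24% in these data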;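 further: 0% = DMSO plus EC80 ATP and 100% = DMSO alone without ATP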
Starred values were filed as active, the others as inactive; . = no result given. The list is not random: actives were taken first. Their share in the collection is about 2%.

SMILES	M4 PAM	M4 ag	CHO-K1 Ca ag	CHRM4 antagonist	CHO-K1 Ca PAM	CHO-K1 Ca antag
COc1ccc(-c2cc(C(F)(F)F)n3nc(C(=O)Nc4c(C)n(C)n(-c5ccccc5)c4=O)c(Cl)c3n2)cc1	-3	1	0	7	-15	26*
CSc1ncccc1C(=O)OCC(=O)c1cccs1	8	2	0	-23	21	-26
CN(C)C(C)(C)C#CCC(c1ccccc1)c1ccccc1	-17	3	2	38*	5	-4
COC(=O)c1cc(NC(=O)Cc2ccccc2[N+](=O)[O-])cc(C(=O)OC)c1	9	1	15*	-4	2	3
CCCCNC(=O)c1nc(C2CCN(S(=O)(=O)c3c(F)cccc3F)CC2)oc1-c1cccc(C(F)(F)F)c1	4	1	1	-11	17	-15
CCOc1ccc(CCNC(=O)CCNC(=O)c2ccco2)cc1OCC	19*	1	0	-8	-3	12
CCOC(=O)/C(=C/c1ccc(OC(=O)c2ccccc2)cc1)C(C)=O	21*	1	0	-1	32	-12
CCSc1nsc(NC(=O)Nc2ccc(F)cc2F)n1	-9	13	9	8	-6	20
COc1ccc(OCCNC(=O)C2(C)CCN2Cc2ccc3ccccc3c2)cc1 (centres undefined)	-13	10	2	29*	-11	6
CN(C)c1ccc(C=Cc2nccc3ccccc23)cc1	-17	36*	20*	23	-3	25*
CC(C)(C)OC(=O)C[C@H]1C/C=C\C[C@@H](CC(=O)N[C@@H](CO)Cc2ccccc2)C(=O)NCCOC1=O	-3	1	0	-10	6	-11
CCOC(=O)C1CCN(c2ncnc3nc[nH]c23)CC1	-3	1	0	2	9	14
CC1(C(=O)NCc2ccccc2)CSCC(=O)N1CCc1c[nH]c2ccccc12 (centres undefined)	-3	9	.	0	.	.
Cc1cccc(Nc2ncccc2C(=O)NCc2cccs2)c1C	19	6	1	38*	0	4
COc1ccc(NC(=S)NCCN2CCOCC2)c(OC)c1	16*	1	0	-5	10	-6
CCCC1NC(=O)c2cccnc2-n2c1nc1ccc(C)cc1c2=O (centres undefined)	2	2	1	8	17	-4
CN(C)c1ccc(/C=N/NC(N)=S)cc1[N+](=O)[O-]	-4	3	1	2	-5	-5
CCOc1ccc(NC(=O)CN(C)C(=O)c2cc3c(s2)CCCCC3)cc1OCC	5	-1	-1	-10	13	1
CCCC(C)C(=O)Nc1ncc(S(=O)(=O)c2ccc([N+](=O)[O-])cc2)s1 (centres undefined)	-7	67*	36*	11	6	14
CCOC(=O)c1sc(-c2ccc(F)cc2)cc1N	1	-2	-1	-11	2	-8
CCCCCCC1NC(C(=O)O)CS1 (centres undefined)	18*	0	1	-5	5	-8
Cc1cc(C(O)c2ncc(-c3cccc4ccccc34)[nH]2)ccc1F (centres undefined)	1	8	0	-9	-10	24*
Cc1ccccc1Oc1ccc2c(c1)[C@@H]1C[C@H](N(C)C(=O)c3cccnc3)[C@H]([C@H](C)O)C(=O)N1CC2	-2	2	0	-12	-11	33*
COc1cccc(C2=Cc3ccc(F)cc3C(CC(C)=O)N2c2ccc(C#CC3(O)CCCCC3)cc2)c1 (centres undefined)	9	4	2	-16	46*	-28
CCOc1cc(NC(=O)c2cccs2)c(OCC)cc1NC(=O)CCC(=O)NCCN1CCOCC1	7	1	0	2	-7	6
SMILES	M4 PAM	M4 ag	CHO-K1 Ca ag	CHRM4 antagonist	CHO-K1 Ca PAM	CHO-K1 Ca antag
CCc1nnc(NC(=O)CCN2C(=O)/C(=C/c3cc(OC)c(OC)c(OC)c3)SC2=S)s1	15*	2	0	-28	21	-22
C[C@H](CO)N1C[C@H](C)[C@H](CN(C)C(=O)c2cc(-c3ccccc3)on2)OCc2cnnn2CCCC1=O	5	0	0	-17	18	-6
COc1cc(S(=O)(=O)N(Cc2cccs2)CC2CCCO2)ccc1-n1cnnn1 (centres undefined)	-8	3	1	-6	4	1
Cc1cc(C)c2c3c(sc2n1)C(=O)N(c1ccccc1)CC(=O)N3	17	3	5	32*	15	-2
COc1ccccc1NS(=O)(=O)c1ccc2oc(SC(C)C(=O)N3CCNC3=O)nc2c1 (centres undefined)	-13	32*	13	11	-20	13
COc1cc(Cl)c(C)cc1NC(=O)COc1cc(C)nc(C(C)C)n1	33*	1	0	3	-5	11
CC(C)NC(=O)N(C)C[C@@H]1Oc2cc(C#Cc3ccccn3)ccc2S(=O)(=O)N([C@@H](C)CO)C[C@H]1C	0	4	2	-4	1	-3
O=C(Nc1ccccc1)c1cc(C2COCCN2C(=O)c2cccs2)on1 (centres undefined)	-5	3	1	-7	16	-4
O=C(O)c1cccc(NC(=S)NC(NC(=O)c2ccco2)C(Cl)(Cl)Cl)c1 (centres undefined)	17	1	0	-13	21	-10
CC(=O)OCC(=O)[C@H]1CC[C@H]2[C@@H]3CCC4=CC(=O)CC[C@]4(C)[C@H]3CC[C@]12C	-17	2	0	57*	-1	13
CN(C)c1ccc(/C=C2\SC(=S)N(Nc3ncc(C(F)(F)F)cc3Cl)C2=O)cc1	-20	20	21*	35*	6	39*
O=c1[nH]c(=S)[nH]c2c1[C@H](C1CC1)O[C@H](CCc1ccccc1)C2	8	-2	0	-17	15	-20
O=C(CNC(=O)c1cnccc1C(F)(F)F)c1cccc(Cl)c1	-34	15	6	7	10	-6
Cc1ccc(C(=O)N2CCN(c3ccc(NC(=O)c4ccc5c(c4)OCCO5)cc3)CC2)cc1	-2	13	9	1	5	-13
O=C(NCc1ccco1)c1ccc(N2CCCCC2)c([N+](=O)[O-])c1	-9	0	1	12	26	-8
CCOc1ccc(S(=O)(=O)n2cc(F)c(=O)[nH]c2=O)cc1	-10	16	5	9	-10	24*
CCc1c(O)nc(SCC(=O)Nc2ccc(Cl)cc2)n(-c2ccccc2)c1=O	17*	0	0	-6	20	-15
Cc1ccc(SCC(=O)OCC(=O)N(C)CC(=O)Nc2ccc(F)cc2)cc1C	1	52*	46*	-9	18	-16
Fc1ccc(C2N(c3ccccc3)C(=S)N3CCCN23)cc1 (centres undefined)	-23	-1	0	11	-19	10
CCOc1ccc(C(C)=O)cc1CSC(=N)N	0	0	0	-5	4	6

High-throughput results: PubChem, The Scripps Research Institute Molecular Screening Center
